This note sets out measurements from PubChem BioAssay AID488899 (Broad Institute, 2010).

Structures are written as SMILES. The whole screen tested about 330,000 compounds, of which about 2,800 (0.85%) were called active. Shown is part of a subset that was picked to be rich in actives. A number with no mark means an inactive call.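 Rule for the calls: active = mean inhibition across replicates of 60% or more, whatever share of single replicates reaches that level; inconclusive = some that reach 60%, reason not given; inactive = mean inhibition across replicates below 60%.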

For orientation: inhibition means the change of the read-out against control, counted positive when it falls.

This test is described as follows: MITF transcriptional activity suppression – cell-based, SK-MEL-5, single point, luciferase, primary screen (AID 488899). The settings on record: SK-MEL-5 TRPM1 promoter luciferase, 24 h; at 12.5 µM; active compounds read high.
Regarding `COc1ccc2ccccc2c1/C=N/NC(=O)c1cc(C)[nH]n1`, the inhibition was -14.1%.
Under `CCOC(=O)c1ccc(NC(=O)c2c(N)n(C)c(=O)[nH]c2=O)cc1` stands -48.3%.
Under `CC(=O)c1ccc(S(=O)(=O)N2CCN(C(=O)/C=C/c3ccc4ccccc4n3)CC2)cc1` stands 72.5% (active); under `CCN1C(=O)N[C@@H](c2ccccc2)[C@H](C(C)=O)[C@H]1C`, 2.98%.
With `O=C(Nc1ccccc1)C1CCN(C(=O)c2ccc(Br)cc2)CC1`, the inhibition was -9.91%.
Regarding `CCN(CC)CCCN=Cc1c(O)n(-c2ccc(C)cc2)c(=O)c2ccccc12`, the inhibition is -6.61%.
The value for `Cc1nnc(NC(=O)c2ccc3nccnc3c2)s1` was -45.1%; that for `CC1=NNC(=O)C1CCC(=O)N/N=C(\C)c1ccc(Cl)cc1` (stereo not given) was 2.4%.
With `COc1ccc(CCN2CC(C(=O)OCC(=O)NCc3ccccc3Cl)CC2=O)cc1OC` (stereo not given), the inhibition is -2.95%.
Regarding `O=C(c1ccccc1)N1CCN(c2ccc([N+](=O)[O-])c(NCc3ccco3)c2)CC1`, the inhibition was 5.6%.
Under `Nc1nonc1-n1nnc(C(=O)N/N=C/c2cc(Br)ccc2O)c1CSC1=NCCS1` stands 17.4%; under `Nc1nc(SCC(=O)N2CCN(S(=O)(=O)c3ccc(Cl)cc3)CC2)n[nH]1`, -2.96%; under `COc1cc(NC(=O)c2[nH]cnc2C(N)=O)cc(C(=O)Nc2cccc(C(F)(F)F)c2)c1`, 89.9% (active).
For the compound `CC(=O)Nc1ccccc1Sc1ccc2c3c(cccc13)C(=O)N(c1ccc(C)cc1)C2=O`, the inhibition was 65.2% (active).
In the case of `CC1=C(C(=O)OCc2ccccc2)C(c2ccc(C(F)(F)F)cc2)NC(=O)N1CCCCCC(=O)O` (stereo not given), the inhibition is -6.33%.
Under `CCN(CC)c1ccc(/C=N/NC(=O)c2cnccn2)c(O)c1` stands 25.3%; under `COc1ccccc1OCCNc1cc(N2CCOCC2)ccc1[N+](=O)[O-]`, -28%; under `O=C1CC[C@@H]2CC3(C[C@@H]4CCN1[C@H]24)Nc1cc([N+](=O)[O-])ccc1NC3=NC1CCCCC1` (stereo not given in full), -4.61%.
As to `CCN(CC(=O)Nc1ccc(OC)cc1)C(=O)CSCc1ccc(C)cc1`, the inhibition was -0.141%.
For `COc1ccc2oc(N)nc2c1`, the inhibition is 7.49%.
With `S=C(NCCCc1ccccc1)Nc1ccc(Br)cc1`, the inhibition was -6.26%.
On to `CCOc1ccc(C(=O)NC(=S)Nc2ccc(N3CCOCC3)c(Cl)c2)cc1[N+](=O)[O-]`, for which the inhibition was 6.29%.
The value for `CSc1ccccc1NC(=O)C(C)N1C(=O)c2ccccc2S1(=O)=O` (stereo not given) was 0.029%; that for `Cc1ccc(C(=O)/C=C/c2c(C)nn(-c3ccccc3)c2Cl)cc1` was -34.6%; that for `Cn1c(=O)c2c(nc(SCCNS(=O)(=O)c3ccccc3)n2C)n(C)c1=O` was -8.94%.
Under `COc1ccc2nc(N3C(=O)C(O)=C(C(=O)c4ccco4)C3c3ccco3)sc2c1` (stereo not given) stands 10.6%; under `NC(N)=Nc1nc(-c2ccccc2)c2cc(Cl)ccc2n1`, 85.2% (active).
The value for `Cc1cc(C(=O)N/N=C/c2cc([N+](=O)[O-])cc(C)c2O)n[nH]1` was 11.2%.
Take `CC(C)Cn1c(CCC(=O)O)ccc1-c1cccs1`: the inhibition was 7.94%.
The value for `COc1ccc(C(=O)Nc2cccc(NC(=O)c3ccc(OC)cc3OC)n2)c(OC)c1` was -13.3%; that for `CCCCCN(C(=O)NC(=O)Nc1ccccc1C)S(C)(=O)=O` was 4.88%.
Consider `Cc1ccc(SCC(=O)NC(=O)NCc2ccco2)c(C)c1`, for which the inhibition is 9.21%.
Turning to `Brc1ccc2ncnc(NCc3cccnc3)c2c1`, the inhibition was -1.36%.
The value for `COC(=O)c1ccc(NCc2cc(O)ccc2O)cc1` was -5.57%; that for `CCOC(=O)/C(=C\c1ccc([N+](=O)[O-])cc1)C(=O)c1cc(C(C)=O)c(Nc2ccccc2)s1` was 100% (active); that for `Cc1ccc(CN2CC(C(=O)N3CCN(S(=O)(=O)c4ccccc4)CC3)CC2=O)cc1` (stereo not given) was -1.06%.
Under `CC1(C)CC(N2CCN(C(c3ccccc3)c3ccccc3)CC2)=CC(=[N+]2CCCCC2)C1` stands 94% (active); under `CCOC(=O)c1c(C)[nH]c2c1-c1ccccc1C(=O)C2=O`, 106% (active).
Under `CCOc1ccc(NC(=O)CSc2nc3ccccc3c(=O)n2Cc2cccs2)cc1` stands 9.83%; under `Cc1[nH]c2c(C(=O)N3CCCC(CCC(=O)NCc4ccccc4F)C3)cccc2c1C` (stereo not given), -16%; under `CCN(CC)S(=O)(=O)c1ccc(Cl)c(NC(=O)c2ccncc2)c1`, 0.4%.
As to `O=C(C[C@H]1C/C=C\C[C@@H](NC(=O)OCC2c3ccccc3-c3ccccc32)C(=O)O[C@@H](c2ccccc2)CNC1=O)N[C@H](CO)Cc1ccccc1`, the inhibition was 86.8% (active).
Under `COc1ccc(OCCNS(=O)(=O)Cc2ccccc2)cc1` stands 0.0862%; under `COC(=O)c1sccc1NC(=S)Nc1ccc(C)cc1`, -74.3%.
`Cc1nn(Cc2ccc(Cl)cc2)c(Cl)c1/C=N/NC(=O)c1cccnc1`: the inhibition was 18.6%.
The value for `CC(=O)c1ccc(S(=O)(=O)N2CCN(c3nc4c(C)c(C)ccc4cc3C#N)CC2)cc1` was 3.2%; that for `CCOc1nc(NCCN2CCOCC2)nc(Nc2ccc(C)cc2)n1` was -2.25%.
Turning to `O=C(NNC(=O)c1ccc2ccccc2c1)c1ccc(Cl)cc1`, the inhibition is 10.1%.
The value for `COc1cc(C(=O)N2CCN(C3CCC(C)CC3)CC2)cc(OC)c1OC` (stereo not given) was -0.962%; that for `O=C(NCCc1ccccc1)c1cccc(NC(=O)c2ccccc2)c1` was -26.7%.
For `COc1cccc(Oc2ccc(N)cc2)c1`, the inhibition was -4.14%.
Turning to `COc1ccccc1N1CCN(S(=O)(=O)c2ccc(Cl)cc2)CC1`, the inhibition was 8.65%.
`CCN(CC)S(=O)(=O)c1cccc(NC(=O)c2ccc(S(=O)(=O)N3CCCC3)cc2)c1`: the inhibition was 11%.
Under `C/C(=N\NC(=O)c1ccoc1C)c1ccccc1O` stands -21.6%; under `C[C@@H]1C[C@@H]2O[C@H]2/C=C\C=C\C(=O)Cc2c(Cl)c(O)cc(O)c2C(=O)O1`, 71.8% (active).
